# Laboratory results as given in the supplement of paper PMC11219838.
# Test system: Meloidogyne hapla J2
# Assay: proportion of mobile M. hapla J2 relative to DMSO control (fraction of DMSO control); higher = more viable, less nematicidal, active = 0.7 or less
# Settings: 60 µM; 5 days; temperature: 20 °C
# Procedure: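 DODA library (846 commercial 1,3,4- and 1,2,4-oxadiazole compounds plus commercial nematicide controls) screened at a single dose of 60 µM (0.6% DMSO) in 96-well plates, two biological replicates. Read-outs: C. elegans N2 L1 survival/reproduction score at day 6, 20 °C (0: 0-10 worms, 1: 11-20, 2: 21-50, 3: >50, 4: overgrown/starved). C. elegans daf-2 dauer, D. dipsaci and M. hapla J2 mobility at day 5, 20 °C, and P. penetrans mobility at day 5, 20 °C, each relative to DMSO controls. M. hapla egg hatching at day 12, 25 °C, relative to the mean of 8 DMSO wells on the same plate.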
row,Compound,proportion of mobile M. hapla J2
1,COc1ccccc1CC(=O)Nc1ccc(-c2noc(-c3ccc(Cl)cc3)n2)cc1,0.938 (inactive)
2,Cc1c(C)n(C(=O)CSc2nnc(-c3ccccc3)o2)c2ccccc12,0.982 (inactive)
3,CCCc1nnc(SCc2nnc(-c3ccccc3)o2)o1,1.03 (inactive)
4,O=C(CSc1nnc(-c2cccc3ccccc23)o1)c1ccc(F)cc1,0.912 (inactive)
5,Cc1ccccc1-c1nc(-c2ccc3c(c2)OCO3)no1,0.848 (inactive)
6,CCOc1cc(C#N)ccc1OCc1nc(-c2cccs2)no1,1.07 (inactive)
7,CCOc1ccc(NC(=O)CSc2nnc(-c3ccncc3)o2)cc1,0.897 (inactive)
8,Cc1ccc(OCc2nc(-c3ccc(Br)o3)no2)cc1C,1 (inactive)
9,O=C(Nc1ccc(-c2noc(COc3ccccc3)n2)cc1)c1ccc(F)cc1,1.03 (inactive)
10,COc1ccc(-c2nnc(SCC(=O)Nc3ccccc3F)o2)cc1,1.04 (inactive)
11,Cc1ccc(OCc2nc(-c3ccc(Cl)cc3)no2)cc1C,1.05 (inactive)
12,Brc1ccc(-c2noc(COc3ccc4c(c3)OCO4)n2)cc1,1.06 (inactive)
13,CCNC(=O)c1ccccc1-c1nc(-c2ccc(F)cc2)no1,0.998 (inactive)
14,COc1ccc(-c2noc(-c3ccccc3C(=O)Nc3cccc(C)c3C)n2)cc1,0.912 (inactive)
15,Cc1ccc(-c2nc(-c3ccncc3)no2)c(Cl)c1,0.979 (inactive)
16,Cc1cccc(C)c1NC(=O)CSc1nnc(-c2ccncc2)o1,0.908 (inactive)
17,COc1ccc(-c2nnc(SCc3ccccc3)o2)cc1,0.96 (inactive)
18,c1ccc(CSc2nnc(-c3ccccc3)o2)cc1,1.04 (inactive)
19,c1cncc(-c2noc(COc3cccc4ccccc34)n2)c1,0.991 (inactive)
20,Brc1cccc(-c2noc(-c3ccc4c(c3)OCO4)n2)c1,1.03 (inactive)

row,Compound,proportion of mobile M. hapla J2
1,COc1ccc(CSc2nnc(-c3ccc(Cl)cc3Cl)o2)cc1,1.01 (inactive)
2,Cc1cccc(-c2noc(-c3ccc(Br)cc3)n2)c1,1.04 (inactive)
3,CCc1ccc(OCc2nc(-c3ccccn3)no2)cc1,0.966 (inactive)
4,COc1ccccc1NC(=O)c1ccccc1-c1nc(-c2ccccc2F)no1,1.02 (inactive)
5,Cc1ccccc1OCc1nc(-c2cccs2)no1,0.753 (inactive)
6,COc1ccc(-c2noc(CSc3nc(C)cc(C)n3)n2)cc1,0.992 (inactive)
7,Cc1ccc(SCc2nc(-c3ccccc3)no2)cc1,1.14 (inactive)
8,COc1ccc(NC(=O)CSc2nnc(-c3ccccc3C)o2)cc1,0.838 (inactive)
9,Clc1ccc(OCc2nc(-c3ccc4c(c3)OCO4)no2)cc1,0.932 (inactive)
10,O=C(c1ccccc1-c1nc(-c2ccccc2Cl)no1)N1CCCCC1,0.932 (inactive)
11,Cc1ccc(C)c(-c2nc(-c3ccncc3)no2)c1,1.09 (inactive)
12,O=C(Nc1ccccc1-c1nc(-c2cccnc2)no1)c1cccs1,1.02 (inactive)
13,Cc1cc(C)c(C)c(OCc2nc(-c3ccccc3)no2)c1,0.95 (inactive)
14,CCSc1nnc(-c2ccc(Cl)cc2Cl)o1,0.607 (active)
15,CCOc1ccccc1-c1nnc(SCC(=O)NC(C)CC)o1 (stereo not given),0.951 (inactive)
16,N#Cc1ccc(CSc2nnc(-c3ccncc3)o2)cc1,0.972 (inactive)
17,COc1ccc(-c2noc(-c3ccc(C)c(C)c3)n2)cc1,0.807 (inactive)
18,O=C(CSc1nnc(-c2ccc(Cl)cc2)o1)Nc1nccs1,0.917 (inactive)
19,Fc1ccc(-c2noc(-c3ccc(Br)cc3)n2)cc1,1.04 (inactive)
20,Clc1ccc(-c2nc(-c3ccccc3Br)no2)cc1,0.984 (inactive)
